Results reported in PubChem BioAssay.
Active and inactive are the calls of the source.

How the values were obtained:
[1] = binders of probe aFSTL3 on microarray, primary screen, stem cell growth factor project, biochemical, small-molecule microarray, fluorescence 635/667 (AID 1064); conditions: higher = more signal;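 note: measures binding of the biotinylated anti-FSTL3 antibody to printed compounds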
[2] = binders from COS7 lysate, DM2A8 probe, primary screen, torsin A project, cell lysate, small-molecule microarray, fluorescence 635/667 (AID 1065); conditions: higher = more signal, COS7 lysate expressing mutant human TOR1A
[3] = binders of probe aFGF2 on microarray, primary screen, stem cell growth factor project, biochemical, small-molecule microarray, fluorescence 635/667 (AID 1067); conditions: higher = more signal;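 note: measures binding of biotinylated aFGF2 protein to printed compounds on slides; z-score merges feature fluorescence and signal-to-noise across triplicate slides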
[4] = binders of probe aFGF10 on microarray, primary screen, stem cell growth factor project, biochemical, small-molecule microarray, fluorescence 635/667 (AID 1071); conditions: higher = more signal;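 note: score merges 667 nm spot intensity and signal to noise from triplicate slides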
[5] = target: Neurogenic locus notch homolog protein 2 (Homo sapiens) (UniProt Q04721); experiment: Notch2 binders on small-molecule microarrays, primary screen, biochemical, small-molecule microarray, 635 nm fluorescence, stem cell growth factors (AID 1073); conditions: Notch2 binding, higher = more signal
[6] = target: Pro-neuregulin-1, membrane-bound isoform (Homo sapiens) (UniProt Q02297); experiment: NRG1 binders on small-molecule microarrays, primary screen, psychiatric disease protein project, biochemical, small-molecule microarray, fluorescence 635/667 (AID 1075); conditions: NRG1 binding, 635 nm fluorescence, higher = more signal;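 note: score combines 667 nm spot fluorescence with signal to noise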
[7] = tested on: Neuregulin-1 EGF-like domain; experiment: binders of neuregulin-1 EGF-like domain, primary screen, biochemical, small-molecule microarray, 635 nm fluorescence (AID 1081); conditions: small-molecule microarray binding, higher = more signal;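 note: binding of the protein to compounds printed on small-molecule microarray slides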
[8] = FRG1 promoter luciferase signal modulators, primary screen, FRG1 inhibition for FSHD, cell-based, C2C12 myotubes, firefly/Renilla luciferase, luminescence (AID 1084); conditions: higher = more signal, called active from +8 up or from −8 down
[9] = binders of probe aFST on microarray, primary screen, stem cell growth factor project, biochemical, small-molecule microarray, fluorescence 635/667 (AID 1086); conditions: higher = more signal;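 note: score merges 667 nm fluorescence with signal-to-noise of each printed compound spot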
[10] = binders of probe aHhip on microarray, primary screen, stem cell growth factor project, biochemical, small-molecule microarray, fluorescence 635/667 (AID 1087); conditions: higher = more signal;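 note: score merges spot fluorescence at 667nm with spot signal to noise ratio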
[11] = tested on: PRMT1 (protein arginine N-methyltransferase 1); experiment: PRMT1 binders on small-molecule microarrays, primary screen, biochemical, small-molecule microarray, 635 nm fluorescence (AID 1088); conditions: small-molecule microarray binding, higher = more signal;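 note: binding of Prmt1 protein to compounds spotted on small-molecule microarray slides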
[12] = yeast growth modulation, basal conditions, primary screen, YJM789 clinical isolate, OD600, 24 h (AID 1089);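 note: growth of clinical yeast isolate S. cerevisiae YJM 789 seeded 1000 cells per well; test concentration not given here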; conditions: S. cerevisiae YJM789 growth, higher = more signal, called active from +8 up or from −8 down
[13] = fission yeast growth modulation, primary screen, strain 972, OD600, 24 h, no modulator (AID 1090);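 note: basal condition with compound alone and no growth modifier present; test concentration not given here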; conditions: S. pombe 972 growth, higher = more signal, called active from +8 up or from −8 down
[14] = S. cerevisiae growth modulation with rapamycin, primary screen, strain BY4716, OD600, 96 h (AID 1091); conditions: higher = more signal, called active from +8 up or from −8 down; note: test concentration not given here
[15] = target: Torsin-1A-interacting protein 2 (Homo sapiens) (UniProt Q8NFQ8); experiment: LULL1 binders on small-molecule microarray, primary screen, cell lysate, human LULL1 lysate, 635/667 nm fluorescence (AID 1092); conditions: hLULL1 lysate binding, 635 nm fluorescence, higher = more signal;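 note: probe is lysate of COS7 cells overexpressing human LULL1; score merges per-feature 667 nm fluorescence with signal-to-noise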
[16] = E. coli growth modulation, two-sided OD650, primary screen, E. coli filamentation project, strain DRC41, 24 h (AID 1093); conditions: OD650, 24 h, higher = more signal, called active from +8 up or from −8 down;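 note: MC1000 strain lacking acrAB efflux and sulA so SOS filamentation is blocked; test concentration not given here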
[17] = small-molecule microarray binders of probe aLefty2, primary screen, biochemical, biotinylated probe, 635/667 nm fluorescence (AID 1094); conditions: higher = more signal;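 note: score merges spot fluorescence near 667 nm with spot signal-to-noise ratio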
[18] = tested on: Noggin (protein binding on small-molecule microarray); experiment: Noggin binders on small-molecule microarray, primary screen, biochemical, 635/667 nm fluorescence (AID 1095); conditions: 635 nm fluorescence, higher = more signal;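 note: score merges 667 nm feature fluorescence with signal to noise over triplicate slides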
[19] = target: Neurogenic locus notch homolog protein 3 (Homo sapiens) (UniProt Q9UM47); experiment: NOTCH3 binders on small-molecule microarray, primary screen, biochemical, 635/667 nm fluorescence (AID 1096); conditions: NOTCH3 binding, 635 nm fluorescence, higher = more signal
[20] = small-molecule microarray binders of probe aEGFR, primary screen, biochemical, biotinylated probe, 635/667 nm fluorescence (AID 1097); conditions: higher = more signal;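 note: probe is a biotinylated anti-EGFR antibody binding compounds printed on slides; score combines fluorescence near 667 nm and signal to noise of each spot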

Torsin-1A-interacting protein 2 (Homo sapiens), sequence (Q8NFQ8 whole entry, looked up): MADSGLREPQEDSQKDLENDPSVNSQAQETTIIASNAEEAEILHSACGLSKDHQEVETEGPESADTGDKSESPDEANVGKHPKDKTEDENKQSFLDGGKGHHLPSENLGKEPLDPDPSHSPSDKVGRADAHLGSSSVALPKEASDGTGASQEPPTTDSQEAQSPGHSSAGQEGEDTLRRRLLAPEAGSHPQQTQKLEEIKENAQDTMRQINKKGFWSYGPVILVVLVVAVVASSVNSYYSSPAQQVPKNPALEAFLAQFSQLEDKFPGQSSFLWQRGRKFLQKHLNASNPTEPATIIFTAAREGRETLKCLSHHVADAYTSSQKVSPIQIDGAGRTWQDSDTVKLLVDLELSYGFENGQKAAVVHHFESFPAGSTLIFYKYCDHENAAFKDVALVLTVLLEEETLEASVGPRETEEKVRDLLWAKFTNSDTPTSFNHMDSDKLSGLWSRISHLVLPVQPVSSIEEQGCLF
Pro-neuregulin-1, membrane-bound isoform (Homo sapiens), sequence (Q02297 whole entry, looked up, the tested form may be a part, canonical isoform): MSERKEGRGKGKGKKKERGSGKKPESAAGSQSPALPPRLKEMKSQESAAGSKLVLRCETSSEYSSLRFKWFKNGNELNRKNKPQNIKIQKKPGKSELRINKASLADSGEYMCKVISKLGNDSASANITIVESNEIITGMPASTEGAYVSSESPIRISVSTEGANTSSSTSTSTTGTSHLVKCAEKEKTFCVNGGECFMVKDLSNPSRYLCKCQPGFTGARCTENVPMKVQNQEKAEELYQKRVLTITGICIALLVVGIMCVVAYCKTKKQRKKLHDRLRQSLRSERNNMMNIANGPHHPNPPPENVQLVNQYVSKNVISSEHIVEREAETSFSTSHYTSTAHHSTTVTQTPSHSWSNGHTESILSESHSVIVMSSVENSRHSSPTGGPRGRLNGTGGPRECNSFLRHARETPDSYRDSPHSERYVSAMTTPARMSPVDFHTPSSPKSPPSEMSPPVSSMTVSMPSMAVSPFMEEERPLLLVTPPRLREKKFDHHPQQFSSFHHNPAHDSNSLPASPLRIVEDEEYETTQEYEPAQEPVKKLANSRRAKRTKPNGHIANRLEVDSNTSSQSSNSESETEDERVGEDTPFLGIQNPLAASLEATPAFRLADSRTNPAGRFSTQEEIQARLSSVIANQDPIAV
Neurogenic locus notch homolog protein 2 (Homo sapiens), sequence (Q04721 whole entry, looked up, canonical isoform): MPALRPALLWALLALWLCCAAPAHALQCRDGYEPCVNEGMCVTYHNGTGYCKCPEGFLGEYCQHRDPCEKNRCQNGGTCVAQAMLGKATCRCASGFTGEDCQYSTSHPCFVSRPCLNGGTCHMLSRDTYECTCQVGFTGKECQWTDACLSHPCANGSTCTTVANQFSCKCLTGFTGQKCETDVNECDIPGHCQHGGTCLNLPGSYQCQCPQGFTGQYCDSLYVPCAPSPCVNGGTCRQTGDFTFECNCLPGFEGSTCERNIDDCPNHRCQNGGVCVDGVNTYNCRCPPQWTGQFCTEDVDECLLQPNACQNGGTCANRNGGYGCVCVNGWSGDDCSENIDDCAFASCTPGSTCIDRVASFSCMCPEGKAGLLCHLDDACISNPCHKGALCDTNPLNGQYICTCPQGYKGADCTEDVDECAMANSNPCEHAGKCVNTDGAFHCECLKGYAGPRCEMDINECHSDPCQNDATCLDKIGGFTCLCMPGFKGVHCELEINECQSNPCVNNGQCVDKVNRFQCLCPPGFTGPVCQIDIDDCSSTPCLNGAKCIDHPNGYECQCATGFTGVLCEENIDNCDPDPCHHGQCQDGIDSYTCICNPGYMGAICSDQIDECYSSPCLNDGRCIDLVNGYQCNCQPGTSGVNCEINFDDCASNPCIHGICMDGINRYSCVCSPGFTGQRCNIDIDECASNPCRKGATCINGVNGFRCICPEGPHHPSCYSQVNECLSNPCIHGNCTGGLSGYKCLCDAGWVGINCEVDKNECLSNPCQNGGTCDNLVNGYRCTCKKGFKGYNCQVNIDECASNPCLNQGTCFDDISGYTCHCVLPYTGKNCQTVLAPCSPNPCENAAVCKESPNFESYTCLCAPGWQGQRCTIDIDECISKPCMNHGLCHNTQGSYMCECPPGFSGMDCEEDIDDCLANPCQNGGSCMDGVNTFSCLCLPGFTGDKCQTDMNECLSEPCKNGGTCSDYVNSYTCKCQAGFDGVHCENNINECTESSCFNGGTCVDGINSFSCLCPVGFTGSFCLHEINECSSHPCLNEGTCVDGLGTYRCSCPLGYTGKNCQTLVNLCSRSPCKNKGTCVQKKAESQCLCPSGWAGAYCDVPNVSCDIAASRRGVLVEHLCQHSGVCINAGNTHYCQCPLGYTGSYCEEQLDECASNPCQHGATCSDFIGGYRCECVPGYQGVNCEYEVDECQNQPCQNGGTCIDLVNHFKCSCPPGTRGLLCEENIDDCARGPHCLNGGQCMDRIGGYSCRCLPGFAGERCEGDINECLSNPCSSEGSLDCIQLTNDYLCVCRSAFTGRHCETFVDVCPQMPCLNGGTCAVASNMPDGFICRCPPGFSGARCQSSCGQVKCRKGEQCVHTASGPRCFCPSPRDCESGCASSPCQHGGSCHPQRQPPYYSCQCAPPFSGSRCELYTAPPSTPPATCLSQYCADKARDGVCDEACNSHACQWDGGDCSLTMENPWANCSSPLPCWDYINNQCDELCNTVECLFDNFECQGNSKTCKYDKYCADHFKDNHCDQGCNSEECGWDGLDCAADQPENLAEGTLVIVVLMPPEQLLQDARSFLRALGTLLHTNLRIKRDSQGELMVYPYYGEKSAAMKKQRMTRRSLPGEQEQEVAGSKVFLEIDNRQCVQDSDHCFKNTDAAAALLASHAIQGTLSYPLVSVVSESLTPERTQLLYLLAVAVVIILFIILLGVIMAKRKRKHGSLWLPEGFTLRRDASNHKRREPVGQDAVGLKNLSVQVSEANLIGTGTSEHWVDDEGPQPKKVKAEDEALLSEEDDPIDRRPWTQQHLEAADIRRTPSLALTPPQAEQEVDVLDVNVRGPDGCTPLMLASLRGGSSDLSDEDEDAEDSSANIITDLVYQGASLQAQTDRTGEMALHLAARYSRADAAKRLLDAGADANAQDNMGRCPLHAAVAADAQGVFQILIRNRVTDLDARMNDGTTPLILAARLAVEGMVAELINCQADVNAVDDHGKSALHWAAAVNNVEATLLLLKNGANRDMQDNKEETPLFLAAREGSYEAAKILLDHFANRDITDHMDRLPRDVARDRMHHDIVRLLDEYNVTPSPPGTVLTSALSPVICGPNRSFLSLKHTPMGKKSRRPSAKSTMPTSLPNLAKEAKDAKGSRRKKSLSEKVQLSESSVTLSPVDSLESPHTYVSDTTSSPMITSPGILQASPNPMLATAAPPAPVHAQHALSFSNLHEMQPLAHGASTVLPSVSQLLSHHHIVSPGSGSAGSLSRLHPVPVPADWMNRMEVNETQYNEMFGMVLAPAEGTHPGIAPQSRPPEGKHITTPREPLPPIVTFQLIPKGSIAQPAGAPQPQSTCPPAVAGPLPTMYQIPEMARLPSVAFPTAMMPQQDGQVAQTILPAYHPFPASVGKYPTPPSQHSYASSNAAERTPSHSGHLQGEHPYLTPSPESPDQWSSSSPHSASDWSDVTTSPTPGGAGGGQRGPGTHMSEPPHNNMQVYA

Row | Compound | composite z-score [1] | composite z-score [2] | composite z-score [3] | composite z-score [4] | composite z-score [5] | composite z-score [6] | composite z-score [7] | z-score [8] | composite z-score [9] | composite z-score [10] | composite z-score [11] | z-score [12] | z-score [13] | z-score [14] | composite z-score [15] | z-score [16] | composite z-score [17] | composite z-score [18] | composite z-score [19] | composite z-score [20]
1 | COCCCNC(=O)[C@@]1(Cc2ccccc2N=[N+]=[N-])N=C(c2ccc(OCCCO)cc2)O[C@H]1c1ccccc1CN=[N+]=[N-] | 0.377 | 0.556 | 0.185 | 1.07 | 1.47 | 1.78 | 1.26 | -0.344 (inactive) | 0.893 | -0.192 | 1.56 | -0.873 (inactive) | 0.553 (inactive) | 6.93 (inactive) | 3.49 | 1.04 (inactive) | 0.235 | -0.0194 | 1.07 | 0.43
2 | CC(C)[Si](C#C[Si](C(C)C)(C(C)C)C(C)C)(O[C@H](C)c1cn(Cc2cccc(Cl)c2)nn1)C(C)C | -0.333 | -0.0681 | -0.123 | 0.316 | 0.496 | 0.528 | 0.94 | -1.14 (inactive) | 0.323 | -0.0994 | 1.36 | 0.487 (inactive) | 0.115 (inactive) | -0.318 (inactive) | 1.04 | 2.18 (inactive) | -0.148 | 0.52 | 0.902 | 0.0192
3 | C=CCNC(=O)[C@@H]1[C@H]2C(=O)O[C@H](c3ccccc3)[C@H](c3ccccc3)N2[C@H](c2ccc(O)cc2)[C@@]12C(=O)Nc1ccc(C#CCCO)cc12 | 0.0065 | -0.395 | -0.13 | 0.508 | -1.34 | 1.37 | -0.353 | -0.0378 (inactive) | -1.05 | -0.251 | -0.36 | -0.328 (inactive) | -0.397 (inactive) | -0.301 (inactive) | 2.17 | 2.31 (inactive) | -0.259 | -1.2 | -0.261 | -0.261
4 | CC(C)=CCCC(C)=CC(O)C1C=CC2C(=O)N(c3ccccc3)C(=O)C2N1Nc1ccc([N+](=O)[O-])cc1 (stereo not given) | -0.265 | 0.148 | 0.0159 | 0.344 | 1.59 | 1.64 | 1.28 | -1.01 (inactive) | 0.852 | -0.0237 | 1.52 | -0.706 (inactive) | -0.589 (inactive) | 8.22 (active) | 3.8 | -0.867 (inactive) | 0.0634 | -0.14 | 1.12 | 0.0466
5 | CCCC=C(CCC)[C@@H](NS(=O)(=O)CC)c1ccccc1 | -0.14 | -0.534 | 0.0583 | 0.576 | 1.15 | 0.808 | 1.09 | 1.33 (inactive) | 0.725 | -0.0645 | 1.17 | 0.472 (inactive) | 1.22 (inactive) | 0.565 (inactive) | 2.57 | -0.66 (inactive) | 0.195 | 0.222 | 1.16 | 0.0093
